Rows were chosen to be rich in hits. Some 19% of all compounds tested hit in one or more screens of this group.
AMA1-RON2 inh: qHTS for Inhibitors of AMA1-RON; Towards Development of Antimalarial Drug Lead: Primary Screen; Plasmodium falciparum AMA1 (3D7) - RON2 peptide interaction; AlphaScreen AMA1-biotinylated RON2 peptide binding; Potency, µM (top dose mostly 58.2 µM), for inactives: at the top dose activity change, negative = inhibition, usual class: inhibitors; actives 0.2% (n = 360,000);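 further: potency means the concentration at half of the fitted maximal effect; 0% = vehicle wells and -100% = peptide control; nearly all actives have a fitted effect of over 45% in size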
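AMA1 (3D7) with his tag at 25 nM final met compounds first, then biotinylated RON2 peptide at 25 nM; detection used donor plus acceptor beads, 10 µg/mL apiece, read by AlphaScreen after 30 min at room temperature.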
Shiga toxin inh: A qHTS for Small Molecule Inhibitors of Shiga Toxin; Vero cells, Shiga toxin protein synthesis inhibition reporter; inhibition, % at 38.7 µM; actives 9.2% (n = 290,000); AID 2315, 2010; in the data active means inhibition mostly above about 28%, no sharp cut-off; inactive means mostly below about 43%; further: 0% is about no effect
Cycloheximide cs: Cycloheximide Counterscreen for Small Molecule Inhibitors of Shiga Toxin; cell reporter, cycloheximide protein synthesis inhibition counterscreen; max response, %; actives 12% (n = 300,000); AID 2314, 2010; in the data active means max response mostly above about 13%, no sharp cut-off; inactive means mostly below about 14%; further: read at 38.3 µM for the half of the compounds with a filed dose; 0% is about no effect
Pf growth 96h: Primary qHTS for delayed death inhibitors of the malarial parasite plastid, 96 hour incubation; P. falciparum luciferase reporter growth, 96 h; Potency, µM (doses to about 28.7 µM), for inactives: at the top dose activity change, negative = inhibition, actives largely listed as inhibitors; actives 6.9% (n = 320,000); AID 504834, 2011; further: potency means the concentration at half of the fitted maximal effect; on the % scale 0 is the no-effect control and ±100 the full control effect
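Readout is luminescence from an integrated firefly luciferase in P. falciparum. Red cells, 2% hematocrit and 0.05% parasitemia final, were cultured with compound through two parasite generations (96 hours) at 37 C, 5% CO2.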
Pf growth 48h: Primary qHTS for delayed death inhibitors of the malarial parasite plastid, 48 hour incubation | P. falciparum luciferase growth in erythrocytes, 48 h | Potency, µM (series often up to 28.7 µM), inactives show top-dose activity change, negative = inhibition, hits mostly inhibitors | actives 5.9% (n = 310,000) | AID 504832, 2011; further: potency means the concentration at half of the fitted maximal effect; on the % scale 0 is the no-effect control and ±100 the full control effect
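Luminescence readout; reporter = integrated firefly luciferase in P. falciparum. RBC culture at 2% hematocrit, 0.1% parasitemia final, 37 C/5% CO2; decreased signal taken as growth inhibition.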
SARS PLpro yeast: qHTS of Yeast-based Assay for SARS-CoV PLP; S. cerevisiae expressing SARS-CoV PLpro, growth rescue; Potency, µM (doses to about 32.9 µM), inactives show at the highest dose activity, positive = growth rescue, most hits filed as activators; actives 0.19% (n = 330,000); calls by dose curve; further: potency means the concentration at half of the fitted maximal effect; 0% is about no effect; nearly all actives have a fitted effect of over 55% in size
The depositor's hits bear a star; ? = inconclusive; / = no result given. Unless noted, the call rests on the fitted dose curve; in most records, active means well fitted curve in the direction sought with a large enough effect; inconclusive means small, poorly fitted or top-dose-only effect, or another doubt; inactive means no such curve, though single readings can be large; an effect the other way counts as inactive or inconclusive.

SMILES	AMA1-RON2 inh	Shiga toxin inh	Cycloheximide cs	Pf growth 96h	Pf growth 48h	SARS PLpro yeast
S=C(Nc1ccc(Cl)cc1)NC1CCN(Cc2ccccc2)CC1	-3.0%	-6.7	-3.1	6.57µM*	?	-20.1%
COc1ccc(C(=O)OCC(=O)c2ccc3c(c2)NC(=O)CO3)cc1OC	3.7%	/	/	/	/	0.1%
COc1cc(/C=N/NC(=O)Cn2nnc3ccccc32)ccc1O	11.5%	18.8	8.2	34.2%	0.0%	1.6%
O=C(O)Cc1ccc(NC(=S)NCc2ccco2)cc1	3.4%	-8.7	-1.8	?	-10.1%	15.2%
CCc1ccc(C(=O)CSc2n[nH]c(C)n2)cc1	17.6%	110.8*	43.6*	-26.0%	25.1%	-17.2%
COc1ccc(-n2nc(C(=O)NCC(=O)N3CCN(c4ccccn4)CC3)c3ccccc3c2=O)cc1OC	-5.7%	25.6	15.3*	3.0%	-17.7%	-0.1%
O=c1cc(-c2ccc3c(c2)OCCO3)oc2ccc(Cl)cc12	0.6%	75.5*	46.6*	325.3%	241.0%	1.0%
CN(C(=O)c1ccco1)c1nc(-c2ccc(F)cc2)cs1	-0.5%	57.8*	44.5*	?	159.0%	3.4%
Cc1ccc(C)c(NC(=O)CN(C)C(=O)c2cc3ccccc3o2)c1	-3.3%	50.8	15.3	3.29µM*	2.33µM*	-0.4%
COc1cccc(CN2CCC(n3nccc3NC(=O)CCOc3ccccc3)CC2)c1O	-1.5%	/	/	/	/	/
COC(=O)c1ccc(C2c3[nH]c4ccccc4c3C[C@H]3C(=O)N(C)CC(=O)N23)cc1 (stereo not given in full)	-18.4%	-3.7	-4.2	?	?	3.2%
O=C(NCCCN1CCCC1)c1cc2c(Cl)nc3ccccc3c2s1	0.3%	9.7	-4.8	5.86µM*	?	4.2%
O=C(CCc1nnc2ccc(NCc3ccccc3)nn12)NC1CCCCC1	5.2%	7.3	2.1	11.7µM*	7.7%	2.3%
C[C@H]1CCC[C@@H](O)CCC/C=C/c2cc(O)cc(O)c2C(=O)O1	8.3%	-10.6	-2.9	0.6%	80.6%	1.9%
Cc1occc1C(=O)NCCCc1ccccc1	-5.0%	117.3	25.4*	/	35.3%	-21.7%
CC(c1nnc(Sc2nnnn2-c2ccccc2)n1-c1ccc(F)cc1)N(C)C (stereo not given)	22.3%	-9.4	-0.6	?	3.5%	1.4%
NC(=O)[C@@H]1CC2(CC(c3cccc(NC(=O)CC(c4ccccc4)c4ccccc4)c3)=NO2)CN1C(=O)COc1ccc(Cl)cc1 (stereo not given in full)	-5.1%	6.3	4.0	11.7µM*	?	1.0%
O=C(COc1ccc(-c2nnco2)cc1)NCc1ccccc1Cl	24.1%	1.4	-0.3	?	-3.9%	11.1%
O=C(NCc1n[nH]c(=S)n1-c1ccc(F)cc1)c1ccco1	12.7%	18.5	-2.7	97.8%	/	0.2%
Cc1nc2ccccc2c(=O)n1/N=C/c1ccc(O)cc1	2.4%	17.3	1.2	52.5%	-6.3%	?
CCc1cc2c(SCC(=O)NC3CCCC3)ncnc2s1	-12.7%	/	/	/	/	/
Cc1cccc(S(=O)(=O)c2c(N)n(Cc3ccco3)c3nc4ccccc4nc23)c1	34.4%	-9.6	-7.3	-16.0%	8.28µM*	2.8%
COc1ccc(C2=CC(=O)C[C@H](COCc3ccccc3)N(C(=O)OC(C)(C)C)O2)cc1	7.8%	/	/	/	/	/
CCc1ccc(O)c(N=Cc2ccccc2O)c1	30.0%	71.0*	14.8*	/	?	-4.5%
Cc1cccc(/C=N/n2c(C)nc3ccccc3c2=O)c1	0.0%	100.5*	22.1*	50.5%	17.0%	0.9%
SMILES	AMA1-RON2 inh	Shiga toxin inh	Cycloheximide cs	Pf growth 96h	Pf growth 48h	SARS PLpro yeast
CCc1ccc(NC(=O)c2cnn3ccccc23)cc1	0.2%	4.4	43.1*	1.17µM*	/	-6.3%
Cc1ccc(S(=O)(=O)N2CCN(c3nc(C)nc4sc5c(c34)CCC(C)C5)CC2)cc1 (stereo not given)	/	-15.7	-3.6	7.38µM*	?	-0.4%
N#Cc1ccccc1NC(=O)COC(=O)c1ccc2c(c1)OCCO2	-5.8%	29.2	19.3*	34.2%	71.0%	-1.8%
COC(=O)/C(C#N)=C1/C=Cc2ccccc2N1	-18.9%	68.0*	34.3*	79.1%	71.2%	-0.9%
O=C(NC1CCCCC1)C(CCc1ccccc1)N1CCc2ccccc2C1 (stereo not given)	-1.9%	/	/	/	/	/
COC(=O)c1ccccc1NC(=O)Nc1cccs1	-16.3%	-2.6	-3.2	0.0%	0.0%	-14.5%
Cc1ccc(/C=N/c2sc3c(c2C#N)CCCCC3)o1	-5.3%	6.4	-1.8	103.7%	21.8%	3.0%
Cn1c(N2CCCC2)nc2c1c(=O)n(Cc1cccc(F)c1)c(=O)n2C	-1.3%	-4.5	-0.5	10.4µM*	?	0.9%
O=C(C1CCN(S(=O)(=O)c2ccc(F)cc2)CC1)N1CCCC(C(F)(F)F)C1 (stereo not given)	45.4%	/	/	?	0.0%	3.8%
O=C(NNC(=S)NC(=O)c1cccs1)c1ccc(O)cc1	134.2%	28.4*	22.7	?	1.8%	0.9%
COc1ccnc(N=CNOCc2ccc(C)cc2)c1C#N	-1.6%	21.9	-1.8	-14.5%	/	-4.3%
Cc1cc(C)c(S(=O)(=O)c2cccc(Cl)c2)c(=O)[nH]1	-0.3%	23.2	-2.3	-11.1%	/	0.8%
O=C(Nc1cccc(-c2cccc(F)c2)c1)C1CCN(C2CCOCC2)CC1	-1.6%	-4.8	0.8	7.38µM*	?	-3.4%
Cc1ccc2oc(=O)c3cc(C(=O)NCCCN4CCc5ccccc5C4)sc3c2c1	-9.1%	-13.8	-1.8	11.7µM*	-16.9%	-4.4%
COc1ccc(C(=O)CN2C(=O)NC3(CCCc4ccccc43)C2=O)cc1 (stereo not given)	-14.2%	/	/	10.4µM*	?	/
CCCc1c(C(=O)N/N=C/C(C)=C/c2ccccc2)nnn1-c1nonc1N	18.3%	48.3	9.9	-18.0%	-25.5%	-1.5%
COc1ccc(/C=N/NC(=O)C2C3CCCCC32)cc1OC (stereo not given)	6.4%	6.4	12.9	2.7%	-12.2%	-1.8%
CCCCn1c(N)c(N(CC(C)C)C(=O)C(C)SCc2nc3sc(C)c(C)c3c(=O)[nH]2)c(=O)[nH]c1=O (stereo not given)	1.6%	/	/	7.1%	11.7µM*	2.2%
COc1ccsc1C(=O)Nc1ccc(F)cc1F	-11.8%	30.9	30.0*	35.3%	35.1%	1.3%

Compound activity as filed in PubChem BioAssay.
